We go through 40 compounds from the supplement of paper PMC11383364.

SMILES strings stand for the structures. “And” between values parts separate entries of the source, which are not always exact repeats. Equal values may be shown once. ± gives the standard deviation of the averaged measurements.

In this experiment the test system is SUM149. Briefly: percent difference in area under dose-response curve of relative cell number, RPMI vs HPLM; higher = drug relatively more effective in HPLM than RPMI (negative = less effective in HPLM). Particulars: treatment time: 72 h; dose range: 10-point, 1 nM to 20 µM; media compared: RPMI vs HPLM. As to the method:
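SUM149 triple-negative breast cancer cells, 500 cells/well in 384-well plates, were grown in RPMI or human plasma-like medium (HPLM) with 5% dialyzed FBS. They were pin-transferred with an anticancer plus metabolic-inhibitor library in 10-point dose series (20 µM to 1 nM). After 72 h, cells were fixed, stained with bisbenzimide and counted by Acumen plate cytometry. The AUC of relative survival vs dose was computed per medium, and the percent difference in AUC between RPMI and HPLM is reported.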
With `CC(NC(=O)c1ccccc1/N=C/c1c(O)ccc2ccccc12)c1ccccc1` (stereo not given) [Sirtinol], the “percent difference in area under dose-response curve” value (shortened to “percent difference in area”) was -4.04%. As for `Clc1ccc(C(c2ccccc2Cl)C(Cl)Cl)cc1` (stereo not given) [Mitotane], the figure is -3.24%.

For `Oc1cccc(-c2nc(N3CCOCC3)c3oc4ncccc4c3n2)c1`, the “percent difference in area” value is 3.18%. For `Cc1cc(NC(=O)c2cccc(NC(=O)/C=C/CN(C)C)c2)ccc1Nc1nccc(-c2cccnc2)n1`, the “percent difference in area” value came to 7.32%. On to `CN(C)CC[C@H](CSc1ccccc1)Nc1ccc(S(=O)(=O)NC(=O)c2ccc(N3CCN(Cc4ccccc4-c4ccc(Cl)cc4)CC3)cc2)cc1[N+](=O)[O-]`, for which the “percent difference in area” value was -4.67% and 1.88%.

For the compound `N#Cc1c(NC(=O)c2cccc3ccccc23)sc2c1CCCC2` [JNK_Inhibitor_IX], the “percent difference in area” value was -13.1%. For the compound `CN(NC(=O)CC(=O)NN(C)C(=S)c1ccccc1)C(=S)c1ccccc1` [Elesclomol], the “percent difference in area” value was -21.3 ± 1.7%. The figure for `Cc1ccc([C@@H]2O[C@H](CO)[C@@H](O)[C@H](O)[C@H]2O)cc1Cc1ccc(-c2ccc(F)cc2)s1` [Canagliflozin] is -4.56%; for `c1ccc(Cn2nnc3c(Sc4nc5ccccc5o4)ncnc32)cc1` it is 0.823%. With `CSc1cccc(Nc2ncc3cc(-c4c(Cl)cccc4Cl)c(=O)n(C)c3n2)c1`, the “percent difference in area” value stood at 11.7%. `CCN1CCN(Cc2ccc(-c3cc4c(N[C@H](C)c5ccccc5)ncnc4[nH]3)cc2)CC1`: the “percent difference in area” value was -3.13%. As for `CC1=C(/C=C/C(C)=C/C=C/C(C)=C\C(=O)O)C(C)(C)CCC1` [Isotretinoin], the “percent difference in area” value is -4.74%.

As for `CC(C)C[C@H](NC(=O)CNC(=O)c1cc(Cl)ccc1Cl)B1OC(=O)C(CC(=O)O)(CC(=O)O)O1`, the “percent difference in area” value was -1.48%.

With `OC(c1cc(C(F)(F)F)nc2c(C(F)(F)F)cccc12)C1CCCCN1` (stereo not given) [Mefloquine], the “percent difference in area” value was 3.47%. `Nc1ccn([C@@H]2O[C@H](CO)[C@@H](O)C2(F)F)c(=O)n1` [Gemcitabine]: the “percent difference in area” value was -24.6 ± 5.4%. As for `CS(=O)(=O)N1CCN(Cc2cc3nc(-c4cccc5[nH]ncc45)nc(N4CCOCC4)c3s2)CC1`, the “percent difference in area” value was -4.07%.

On to `Cc1ccc(C(=O)N(CCCN)[C@@H](c2oc3cc(Cl)ccc3c(=O)c2Cc2ccccc2)C(C)C)cc1`, for which the “percent difference in area” value is -42.1%. `Fc1cc(-c2cccc3ncc(-c4cnn(C5CCNCC5)c4)nc23)cc(F)c1CN1CCOCC1`: the “percent difference in area” value was 2.04%. Regarding `Cc1ccc(-n2nc(C(C)(C)C)cc2NC(=O)Nc2ccc(OCCN3CCOCC3)c3ccccc23)cc1`, the “percent difference in area” value was -3.95%. `O=C(O)Cc1cccc(OCCCN(Cc2cccc(C(F)(F)F)c2Cl)CC(c2ccccc2)c2ccccc2)c1`: the “percent difference in area” value came to 1.28%. For `Nc1nc(F)nc2c1ncn2[C@@H]1O[C@H](CO)[C@@H](O)[C@@H]1O` [Fludarabine], the “percent difference in area” value is -2.56 ± 3.2%. `Nc1ccn([C@@H]2C=C(CO)[C@@H](O)[C@H]2O)c(=O)n1` [Cyclopentenyl_cytosine]: the “percent difference in area” value worked out at 2.58%. Regarding `CNc1nc(-c2ccc3c(N)n[nH]c3c2)cc(N2C[C@@H](C(=O)NC3CCCCC3)CC[C@H]2C)n1`, the “percent difference in area” value is -4.83%. `Cn1cc(-c2ccc3c(c2)CCN3C(=O)Cc2cccc(C(F)(F)F)c2)c2c(N)ncnc21`: the “percent difference in area” value was 4.03%.

For `NC(=O)CCCSc1nc(N)nc(-c2c(Cl)cc3c4c(cccc24)COC3)n1`, the “percent difference in area” value was -19.2%. For the compound `CN(c1ncccc1CNc1nc(Nc2ccc3c(c2)CC(=O)N3)ncc1C(F)(F)F)S(C)(=O)=O`, the “percent difference in area” value is -16.2%. As for `CC[C@@H]1C(=O)N(C)c2cnc(Nc3ccc(C(=O)N[C@H]4CC[C@H](N5CCN(CC6CC6)CC5)CC4)cc3OC)nc2N1C(C)C`, the figure is -16.8%; as for `CC(C)C[C@H](NC(=O)CNC(=O)c1cc(Cl)ccc1Cl)B(O)O`, -12.2%; as for `COc1cc2c(N3CCN(C(=O)Nc4ccc(OC(C)C)cc4)CC3)ncnc2cc1OCCCN1CCCCC1` [Tandutinib], -4.18%.

Take `C=CCn1c(=O)c2cnc(Nc3ccc(N4CCN(C)CC4)cc3)nc2n1-c1cccc(C(C)(C)O)n1`: the “percent difference in area” value was found to be 0.0373%.

With `O=C(NCC1(c2nc(-c3ccccc3)cs2)CCOCC1)c1cccc(-c2noc(C(F)(F)F)n2)c1`, the “percent difference in area” value worked out at 0.481%.

With `Cc1cnc(NC(=O)Nc2cc(Br)c(C)cc2OC[C@@H]2CNCCO2)cn1`, the “percent difference in area” value was determined as 1.27%. As to `O=c1cnn([C@@H]2O[C@H](CO)[C@@H](O)[C@H]2O)c(=O)[nH]1` [6_Azauridine], the “percent difference in area” value amounted to 15.1%. With `COc1cc(Br)c(Nc2nc(-c3c(C)nc4ncccn34)cs2)c(Br)c1`, the “percent difference in area” value was -0.202%. As to `c1ccc(Cn2c(-c3ccc(OC[C@H](C4CCNCC4)n4c(-c5ccccc5)nc5ccccc54)cc3)nc3ccccc32)cc1` [Deltarasin], the “percent difference in area” value was -7.63%.

Consider `O=c1cc(N2CCOCC2)oc2c(-c3cccc4c3sc3ccccc34)cccc12`, for which the “percent difference in area” value was -2.53%. Turning to `CO[C@H]1C[C@@H]2CC[C@@H](C)[C@@](O)(O2)C(=O)C(=O)N2CCCC[C@H]2C(=O)O[C@H]([C@H](C)C[C@@H]2CC[C@@H](OP(C)(C)=O)[C@H](OC)C2)CC(=O)[C@H](C)/C=C(\C)[C@@H](O)[C@@H](OC)C(=O)[C@H](C)C[C@H](C)/C=C/C=C/C=C/1C` [Deforolimus], the “percent difference in area” value stood at 2.18%. Take `CC(=O)Nc1cccc(-n2c(=O)n(C3CC3)c(=O)c3c(Nc4ccc(I)cc4F)n(C)c(=O)c(C)c32)c1`: the “percent difference in area” value is -18.1%. Take `CCCCCCCC/C=C\CCCCCCCC(=O)NCCO` [Oleylethanolamide]: the “percent difference in area” value amounted to 2.18%. Regarding `CCOc1cc2ncc(C#N)c(Nc3ccc(F)c(Cl)c3)c2cc1NC(=O)/C=C/CN(C)C` [Pelitinib], the “percent difference in area” value is 4.27%.
